Some test systems named below: SK-MEL-2 melanoma; EKVX NSCLC; SN12C renal; UO-31 renal; TK-10 renal; ACHN renal; CAKI-1 renal; A498 renal; CCRF-CEM leukemia; MOLT-4 leukemia.
Holding throughout (assay): NCI-60 one-dose screen, 48 h (100 = growth as untreated, 0 = no growth, -100 = all killed)
Holding throughout (settings): 10 µM unless noted

About 83,000 compounds went through this panel and 20% of them were active in at least one assay; those are over-represented in the sample as a whole.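 Values shown are percent growth following 48 h exposure of cells in 96-well plates to a single concentration of compound; below 10 was considered active.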 Unmarked numbers belong to inactive results. Activity calls are given as the source filed them.

As to `COc1c(F)ccc(C(=O)Nc2ccc3nc(NC(=O)C4CCCN(S(=O)(=O)c5ccc(Br)s5)C4)sc3c2)c1F` (stereo not given), the growth in the assay with SK-MEL-2 melanoma was 81.8%; with EKVX NSCLC, 81.2%; in the assay with SN12C renal, 85.9%; in the assay with UO-31 renal, 77.6%; in the assay with TK-10 renal, 116%; in the assay with ACHN renal, 77.2%. The growth with CAKI-1 renal is 82.6%; in the assay with A498 renal it was 104%; in the assay with CCRF-CEM leukemia it was 75%; in the assay with MOLT-4 leukemia, 48.5%.
For the molecule `Brc1ccc(N/N=C/c2c[nH]c3ccc(Br)cc23)nc1`, the growth with SK-MEL-2 melanoma was -57% (active); in the assay with EKVX NSCLC, -11.8% (active); in the assay with SN12C renal, -22.6% (active); in the assay with UO-31 renal, -18.7% (active); in the assay on TK-10 renal, -16.8% (active); with ACHN renal, -22.8% (active). For the same molecule, the growth in the assay with CAKI-1 renal was -24.4% (active); with A498 renal it was -21.3% (active); in the assay with CCRF-CEM leukemia it was -37.7% (active); in the assay on MOLT-4 leukemia, -35% (active).
For `O=C1NC(=O)/C(=C/c2ccccc2OCc2cc3ccccc3nc2Cl)S1`, the growth is 88.6% in the assay on SK-MEL-2 melanoma; 88% with EKVX NSCLC; 81.4% in the assay with SN12C renal; 71.9% in the assay with UO-31 renal; 97.7% in the assay on TK-10 renal; 86.2% in the assay on ACHN renal. Further, the growth is 82.3% with CAKI-1 renal, 122% with A498 renal, 53.9% in the assay with CCRF-CEM leukemia and 85.3% in the assay on MOLT-4 leukemia.
With `O=C(c1ccccc1)c1ccc2nc(-c3ccc(F)cc3)[nH]c2c1`, the growth is 62.4% in the assay on SK-MEL-2 melanoma; 80.9% in the assay with EKVX NSCLC; 30.5% with SN12C renal; 91.1% in the assay on UO-31 renal; 104% in the assay on TK-10 renal; 57.1% in the assay on ACHN renal. The growth in the assay on CAKI-1 renal was 40.9%; with A498 renal, 90.7%; with CCRF-CEM leukemia, 15.7%; in the assay on MOLT-4 leukemia it was 27.6%.
In the case of `C=C1CC[C@@H]2[C@]3(C)COC(c4cn[nH]c4-c4ccc(OC)cc4)O[C@@H]3CC[C@@]2(C)[C@@H]1C/C=C1/C(=O)OCC1O` (stereo not given in full), the growth is -42.2% (active) in the assay with SK-MEL-2 melanoma; -59.8% (active) in the assay with EKVX NSCLC; -14.3% (active) with SN12C renal; -44.2% (active) with UO-31 renal; 5.62% (active) in the assay with TK-10 renal; 3.82% (active) in the assay on ACHN renal. The growth in the assay on CAKI-1 renal is -23.4% (active); in the assay on A498 renal, 50.2%; in the assay on CCRF-CEM leukemia it was 0.599% (active); with MOLT-4 leukemia it was 8.3% (active).
As to `CC1(C)CC[C@]2(C(=O)O)CC[C@]3(C)C(=CCC4[C@@]5(C)C[C@@H](O)[C@@H]6OC(c7ccco7)OC[C@@]6(C)C5CC[C@]43C)C2C1` (stereo not given in full), the growth in the assay with SK-MEL-2 melanoma was -23.4% (active); in the assay on EKVX NSCLC, 22.8%; in the assay with SN12C renal it was 20%; in the assay with UO-31 renal, 22.7%; in the assay with TK-10 renal, 29.2%; in the assay on ACHN renal, 7.44% (active). Moreover, the growth was 33.1% with CAKI-1 renal, 62.4% with A498 renal, 21.7% in the assay with CCRF-CEM leukemia and 21% in the assay on MOLT-4 leukemia.
For the molecule `C=C1CCC2C3(C)COC(c4cc(F)cc(F)c4)OC3CCC2(C)C1CC(O)C1=CCOC1=O` (stereo not given), the growth with SK-MEL-2 melanoma was 57.2%; with EKVX NSCLC it was 83.3%; in the assay with SN12C renal it was 48.1%; in the assay with UO-31 renal, 49.6%; in the assay on TK-10 renal it was 110%; in the assay on ACHN renal, 67.8%. Further, the growth in the assay with CAKI-1 renal is 60.3%; in the assay on A498 renal, 120%; in the assay with CCRF-CEM leukemia, 16.8%; in the assay on MOLT-4 leukemia it was 33.7%.
For `COc1cc2c(c(OC)c1OC)C(=O)CC(c1cccc(NC(=O)[C@@H](N)CC(C)C)c1)O2` (stereo not given in full), the growth in the assay with SK-MEL-2 melanoma is 99.3%; with EKVX NSCLC, 99.1%; with SN12C renal it was 84.4%; in the assay on UO-31 renal, 78%; with TK-10 renal it was 115%; in the assay with ACHN renal it was 103%. Further, the growth in the assay on CAKI-1 renal is 80.6%; in the assay with A498 renal, 89.3%; in the assay with CCRF-CEM leukemia, 97.6%; in the assay with MOLT-4 leukemia, 96.1%.
Regarding `COC(OC)C1=C(C)OC(N)=C(C#N)C12C(=O)Nc1ccccc12` (stereo not given), the growth was 96.2% with SK-MEL-2 melanoma; 99.7% in the assay on EKVX NSCLC; 93.3% with SN12C renal; 70.3% in the assay with UO-31 renal; 161% in the assay on TK-10 renal; 84.9% in the assay on ACHN renal. For the same molecule, the growth was 108% in the assay on CAKI-1 renal, 125% in the assay on A498 renal, 54.6% in the assay on CCRF-CEM leukemia and 95.9% with MOLT-4 leukemia.
Turning to `Cc1ccc2c(N)c(C(=O)Nc3ccc(-c4ccccc4)cc3)sc2n1`, the growth with SK-MEL-2 melanoma is 58.9%; with EKVX NSCLC it was 22.7%; in the assay with SN12C renal, 65.1%; in the assay with UO-31 renal, 56.1%; with TK-10 renal it was 75.3%; in the assay on ACHN renal, 60.1%. Besides, the growth is 59.4% with CAKI-1 renal, 114% in the assay on A498 renal, 55.4% in the assay with CCRF-CEM leukemia and 50.9% in the assay with MOLT-4 leukemia.
With `Cc1cccc(-c2nc(Nc3cccc(S(N)(=O)=O)c3)c3ccccc3n2)c1`, the growth with SK-MEL-2 melanoma is 66.6%; in the assay on EKVX NSCLC, 45.5%; in the assay on SN12C renal, 51.7%; in the assay on UO-31 renal, 29.7%; with TK-10 renal, 73.7%; in the assay with ACHN renal it was 38.1%. Also, the growth in the assay with CAKI-1 renal is 46.9%; in the assay on A498 renal, 47.7%; in the assay with CCRF-CEM leukemia, 31.7%; in the assay with MOLT-4 leukemia, 27.6%.
For `COc1ccc(Cc2nn(CC(=O)N/N=C/c3ccc(F)cc3)c(=O)c3c(C)noc23)cc1`, the growth in the assay on SK-MEL-2 melanoma is 70.5%; in the assay on EKVX NSCLC, 29.8%; in the assay on SN12C renal, -0.271% (active); in the assay on UO-31 renal, -48% (active); with TK-10 renal, -3.12% (active); in the assay with ACHN renal, -39.4% (active). For the same molecule, the growth in the assay on CAKI-1 renal was 10.2%; in the assay with A498 renal it was -57.5% (active); in the assay on CCRF-CEM leukemia, 70.4%; with MOLT-4 leukemia it was 92.6%.
Take `Cn1cc(-c2nc(N)nnc2-c2c[nH]c3ccc(F)cc23)c2cccnc21`: the growth is 85.6% in the assay with SK-MEL-2 melanoma; 62.3% in the assay on EKVX NSCLC; 49.3% in the assay on SN12C renal; 14.8% in the assay with UO-31 renal; 44.6% with TK-10 renal; 14.9% in the assay with ACHN renal. For the same molecule, the growth was 12.6% with CAKI-1 renal, 36.8% in the assay on A498 renal, 27.5% in the assay on CCRF-CEM leukemia and 18.2% with MOLT-4 leukemia.

The values are drawn from PubChem BioAssay (NCI).
